Measured values taken from PubChem BioAssay (EPA / NIEHS).
The source made the active and inactive calls. The calls were made as follows: active = hit-call score of the fitted dose curve at least 0.9, where 1 is the maximum; inactive = score below 0.9.

Test: ATG_AP_1_CIS: Attagene CIS-FACTORIAL HepG2 Assay for human Activator Protein 1 (AP-1) (AID 2282931)
Details: HepG2 Attagene cis-factorial AP-1 reporter mRNA; actives raise or lower the signal
Procedure: ATG_CIS is a cell-based, multiplexed-readout assay that uses HepG2, a human liver cell line, with measurements taken at 24 hours after chemical dosing in a 24-well plate.ATG_AP_1_CIS is one of 52 assay component(s) measured or calculated from the ATG_CIS assay. It is designed to make measurements of mRNA induction, a form of inducible reporter, as detected with fluorescence intensity signals by Reverse transcription polymerase chain reaction (RT-PCR) and Capillary electrophoresis technology.Data from the assay component ATG_AP_1_CIS was analyzed into 1 assay endpoint. This assay endpoint, ATG_AP_1_CIS, was analyzed with bidirectional fitting relative to DMSO as the negative control and baseline of activity. Using a type of inducible reporter, measures of mRNA for gain or loss-of-signal activity can be used to understand the reporter gene at the transcription factor-level as they relate to the gene FOS and JUN. Furthermore, this assay endpoint can be referred to as a primary readout, because this assay has produced multiple assay endpoints where this one serves a reporter gene function. To generalize the intended target to other relatable targets, this assay endpoint is annotated to the dna binding intended target family, where the subfamily is basic leucine zipper.
Human liver HepG2 cells are transiently transfected with multiple reporter transcription units (MRTUs) in 6-well plates using FuGene 6 reagent (Roche; 3 ml FuGene/1 mg DNA). The MRTU constructs are regulated by a cis-regulating element (promoter). […] A major difference between the CIS and TRANS system is that in CIS activities of endogenous TFs are measured, whereas the TRANS assay evaluates changes in activities of exogenous, chimeric NR-Gal4 proteins. […] At the end of 24 hour incubation, total RNA was isolated using TriZol reagent (Invitrogen). The isolated RNA is then reverse-transcribed using oligo(dT) primer and Mo-MLV reverse transcriptase (Invitrogen) with DNAse I (Ambion) treatment for 30 min. The one-tenth of the produced cDNA was amplified by PCR using Taq DNA polymerase (Invitrogen) and two reporter sequence-specific primers. The PCR products were fluorescently labeled by primer extension with 6-arboxyfluorescein (6-FAM) 5'-labeled reporter sequence-specific primer (2 min at 95 C, 20 s at 68 C and 10 min at 72 C) and these products were digested with 5U of HpaI (New England Biolabs) for 2h at 37 C. The fragments were purified using Qiaquick PCR columns (Qiagen), analyzed on an ABI 3130xL genetic analyzer (Applied Biosystems) with peak positions identified by using a set of X-rhodamine (ROX)-labeled MapMarker1000 molecular weight standards (BioVentures). The raw capillary electrophoresis data was processed using Attagraph software (Attagene).

Compound	outcome	AC50
CC1=CC[C@@]23C[C@@H]1C(C)(C)[C@@H]2CC[C@H]3C	inactive	
CCCCCCCC(=O)OCC(O)CO (stereo not given)	inactive	
CCCCC(CC)C(=O)OC(C)C (stereo not given)	inactive	
CC(C)CCCCCCCCCCCCCCC(=O)O	inactive	
Oc1c(Cl)cc(Cl)c(Cl)c1Cc1c(O)c(Cl)cc(Cl)c1Cl	inactive	
CCOCCOCCOCC	inactive	
COC(=O)Nc1ccc(Cl)c(Cl)c1		172 µM (active)
Nc1c(S(=O)(=O)O)cc(Br)c2c1C(=O)c1ccccc1C2=O	inactive	
Cc1cc(S(=O)(=O)O)ccc1N=Nc1c(O)ccc2ccccc12	inactive	
C=C[Si]1(C)O[Si](C)(C=C)O[Si](C)(C=C)O[Si](C)(C=C)O1 (stereo not given)		36.1 µM (active)
O=CN1CCOCC1	inactive	
CCc1cc(Cc2cc(CC)cc(C(C)(C)C)c2O)c(O)c(C(C)(C)C)c1		9.51 µM (active)
CCCCCCOC(=O)C(C)C	inactive	
O=C1OC(=O)c2c(Br)c(Br)c(Br)c(Br)c21	inactive	
CCC1(C)NC(=O)NC1=O (stereo not given)	inactive	
CCC(C)S (stereo not given)	inactive	
CCCCCCC(O)CCCCCCCCCCC(=O)O (stereo not given)	inactive	
C[C@H](CCC(=O)NCC(=O)O)[C@H]1CC[C@H]2[C@@H]3[C@H](O)C[C@@H]4C[C@H](O)CC[C@]4(C)[C@H]3C[C@H](O)[C@]12C	inactive	
C[Si](C)(C)O[Si](C)(C)C	inactive	
CCCCCCCCCCCCCCN(CCO)CCO	inactive	

Compound	outcome	AC50
Cc1cc(CCC(=O)OCCOCCOCCOC(=O)CCc2cc(C)c(O)c(C(C)(C)C)c2)cc(C(C)(C)C)c1O	inactive	
COc1ccc(CCC(C)=O)cc1	inactive	
CCc1ncc(C)[nH]1	inactive	
CN(C)CCOc1ccc(/C(=C(/CCCl)c2ccccc2)c2ccccc2)cc1	inactive	
C=C(C)C(=O)OCCOC1CC2CC1C1C=CCC21 (stereo not given)	inactive	
Cc1c(Cl)cccc1[N+](=O)[O-]	inactive	
Cc1ccc(N)c(S(=O)(=O)O)c1	inactive	
CS(=O)(=O)c1ccc(Cl)cc1	inactive	
CCCCCC(C=O)=Cc1ccccc1	inactive	
CC(C)C[C@H](NC(=O)OCC1c2ccccc2-c2ccccc21)C(=O)O	inactive	
C=C(C)C(=O)OCCOCCOCCOC(=O)C(=C)C	inactive	
CC(C)OCCO	inactive	
CCCCCC(=O)CC	inactive	
CN(c1nccc(=O)[nH]1)C1CCN(c2nc3ccccc3n2Cc2ccc(F)cc2)CC1	inactive	
C=Cc1ccncc1	inactive	
CN(C)c1cccc(O)c1	inactive	
Cc1occc(=O)c1OC(=O)C(C)C	inactive	
OCCc1ccccc1	inactive	
CC/C=C\CCOC(=O)CC	inactive	
O=C(Nc1ccc([N+](=O)[O-])cc1)Nc1ccc([N+](=O)[O-])cc1 (tested in a mixture with another compound)	inactive	
